Only some compounds are listed: those with a hit (about 8.2% of all), similar ones and a draw of the others.
SW480 rereplic = inducers of DNA re-replication in SW480 colon cancer cells | AID 624297 | SW480 DNA re-replication, Hoechst DNA content imaging, 48 h | 1.8% of 340,000 active | Potency, µM (series often up to 46.1 µM), actives largely listed as activators; note: nearly all actives have a fitted effect of over 55% in size
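Image-based read-out: total Hoechst fluorescence of nuclei (405 nm excitation, 500-530 nm emission), with hits raising the fraction of high-intensity nuclei. SW480 colon cells incubated 48 hr with compounds at 37 C.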
MCF10A rereplic = induces DNA re-replication in MCF 10a normal breast cells; MCF 10A DNA re-replication, Hoechst nuclear intensity, 48 h; Potency, µM (series often up to 46.1 µM), hits mostly activators; 2.9% of 350,000 active; AID 624296; note: nearly all actives have a fitted effect of over 50% in size
ELG1 DNA repair = ELG1-dependent DNA repair inhibition. HEK293T ELG1-luciferase reporter, luminescence, 16 h; DNA damage induced by 5-fluorouridine. AID 504467. 2.3% of 330,000 active. Potency, µM (highest dose often 46.1 µM), actives largely listed as inhibitors; note: nearly all actives have a fitted effect of over 55% in size
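Luminescence from the luciferase reporter, measured 30 min after ONE-Glo reagent at room temperature, was the read-out. Beforehand, 2,000 cells per well were exposed for 16 hr at 37 °C to 5-fluorouridine together with compound or vehicle.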
KB-3-1 cytotox = KB-3-1 parental cell cytotoxicity; AID 1347075; Potency, µM (titrated, usually from 46.1 µM), usual class: cytotoxic; 1.4% of 400,000 active; KB-3-1 viability, CellTiter-Glo ATP luminescence, 72 h; note: nearly all actives have a fitted effect of over 60% in size
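Luminescent ATP read-out (CellTiter-Glo) measures survival of drug-naive KB-3-1 cells after 72 h compound exposure at 37 °C. Titration series was screened from lowest to highest concentration, with DMSO vehicle plates as background controls.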
KB-V1 MDR tox = KB-V1 MDR subline cytotoxicity; KB-V1 MDR cells viability, CellTiter-Glo, 72 h; Potency, µM (titrated, usually from 46.1 µM), hits mostly cytotoxic; 3.4% of 400,000 active; AID 1347076; note: nearly all actives have a fitted effect of over 60% in size
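qHTS viability screen in drug-selected KB-V1 MDR cells: 72 h compound treatment at 37 degrees C, ATP luminescence end point.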
ELG1 FLuc counter = luciferase inhibition in cell-free luciferin readout for ELG1 hits | shares compounds with ELG1 DNA repair | cell-free firefly luciferase luminescence counter-screen, ViewLux | Potency, µM (titrated, usually from 46.1 µM), actives largely listed as inhibitors | 3% of 350 active | AID 624247
ELG1 Luc conf = human ELG1 repair inhibition, luciferase-tagged ELG1 confirmation; 68% of 670 active; HEK293T ELG1-luciferase levels, luminescence; cells co-treated with 5-fluorouridine; Potency, µM (doses to about 46.1 µM), actives largely listed as inhibitors; shares compounds with ELG1 DNA repair; note: nearly all actives have a fitted effect of over 55% in size
ELG1 MMS Luc = confirmation of human ELG1 repair inhibitors, MMS stimulated; HEK293T luciferase-tagged ELG1 level, MMS stimulated; shares compounds with ELG1 DNA repair; Potency, µM (series often up to 46.1 µM), actives largely listed as inhibitors; 53% of 670 active; note: nearly all actives have a fitted effect of over 60% in size
ELG1 5FU viab = confirmation of ELG1 repair inhibitors: viability with 5FU; AID 624250; Potency, µM (titrated, usually from 46.1 µM), actives largely listed as cytotoxic; shares compounds with ELG1 DNA repair; 670 tested, under 10 active; cell viability with 5-FU, ELG1-dependent repair;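 note: ELG1-luc HEK293T cells cotreated with 5-fluorouridine at 10 µM final; viability measured 16 h after compound addition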
ELG1 MMS cell = confirmation of ELG1 repair inhibitors: viability with MMS. Cell viability with MMS, ELG1-dependent DNA repair. Potency, µM (highest dose often 46.1 µM), usual class: cytotoxic. 33% of 670 active. AID 624251. shares compounds with ELG1 DNA repair;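 note: ELG1-luc HEK293T cells co-treated with 10 µM MMS; viability read 16 h after compound addition; nearly all actives have a fitted effect of over 60% in size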
ELG1 unstim viab = counter-screen for ELG1 repair inhibitors: unstimulated cell viability | shares compounds with ELG1 DNA repair | cell viability counter-screen, unstimulated, luminescence | Potency, µM (titrated, usually from 45.9 µM), actives largely listed as cytotoxic | 8% of 900 active | AID 624252;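 note: compound exposure lasted 16 hours before reading; nearly all actives have a fitted effect of over 55% in size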
FLuc biochem = counter-screen for ELG1 repair inhibitors: firefly luciferase inhibition; shares compounds with ELG1 DNA repair; purified firefly luciferase, luminescence counter-screen; 10% of 350 active; Potency, µM (top dose mostly 57.5 µM), actives largely listed as inhibitors
Hits are given with their value; . = inactive; ? = inconclusive; / = not tested or not shown; [ ] = another dose, or the depositor's remark. Calls come from the whole dose curve; as a rule, active = well fitted curve in the direction sought with a large enough effect; inconclusive = small, poorly fitted or top-dose-only effect, or another doubt; inactive = no such curve, though single readings can be large; an effect the other way counts as inactive or inconclusive.

SMILES | SW480 rereplic | MCF10A rereplic | ELG1 DNA repair | KB-3-1 cytotox | KB-V1 MDR tox | ELG1 FLuc counter | ELG1 Luc conf | ELG1 MMS Luc | ELG1 5FU viab | ELG1 MMS cell | ELG1 unstim viab | FLuc biochem
C[C@@H]1CC2[C@@H]3CCC4=CC(=O)C=C[C@]4(C)[C@@]3(F)[C@@H](O)C[C@]2(C)[C@@]1(O)C(=O)NCCCCCCOC[C@H]1O[C@@H](n2cnc3cc(Cl)c(Cl)cc32)[C@@H]2OC(C)(C)O[C@@H]21 (some centres undefined) | / | / | / | / | / | . | / | / | / | / | . | .
CN(C)c1ccc(/C=C/c2ccc3ccccc3[n+]2[O-])cc1 | / | / | / | . | ? | . | / | / | / | / | 13µM | 0.092µM
COc1cc(C(=O)NCc2ccccc2)cc(Br)c1OC | . | . | 3.7µM | . | . | / | ? | . | ? | . | . | /
CCN(CC)C(=O)c1sc(NC(=O)c2cccnc2)c(C(=O)OC)c1C | . | . | 2.59µM | . | . | / | 3.15µM | . | ? | . | ? | /
COc1cccc(N(C(=O)c2snc(C(N)=O)c2N)C(C(=O)NCC2CCCO2)c2cccs2)c1 (centres undefined) | . | . | . | . | ? | / | / | / | / | / | / | /
COC(=O)Cn1c2[n+](c3ccccc31)CC(O)CS2 (centres undefined) | . | . | ? | . | . | . | . | . | . | . | . | .
Cc1ccc(S(=O)(=O)N(CCC(=O)NCc2ccc(S(N)(=O)=O)cc2)c2ccccc2)cc1 | ? | . | . | . | ? | / | / | / | / | / | / | /
COc1ccccc1N1CCN(C(=O)CCCN2C(=O)c3cccc4cccc(c34)C2=O)CC1 | . | ? | 4.61µM | . | ? | / | 7.91µM | ? | ? | . | ? | /
COc1cc2cc(CN(Cc3cccnc3)C(=O)Nc3ccccc3F)c(=O)[nH]c2cc1OC | . | .[9.22 µM] | 5.8µM | . | . | . | 10µM | . | ? | . | . | .
N/C(=N\N=C\c1ccc(Cl)cc1)N/N=C/c1ccc(Cl)cc1 | . | ? | / | / | / | / | / | / | / | / | / | /
COc1ccc(NC(=O)c2sc3ncnc(N4CCN(c5ccccn5)CC4)c3c2C)cc1Cl | ? | ? | 2.59µM | ? | . | . | 5.61µM | 12.6µM | . | ? | ? | .
CC1(C)Cc2c(c(N3CCOCC3)nc3sc4c(=O)[nH]cnc4c23)CS1 | . | . | . | . | ? | . | 14.1µM | . | ? | . | . | .
O=C(NCCc1cn2cccnc2n1)C1CCC(=O)N(Cc2ccccc2F)C1 (centres undefined) | / | / | / | . | . | / | / | / | / | / | / | /
COc1ccc(C(=O)N2CCC(C(=O)Nc3ccc(Cl)cc3)CC2)cc1 | / | / | / | ? | . | / | / | / | / | / | / | /
COc1ccccc1OCCNC(=O)c1ccccc1C | . | . | ? | . | . | / | / | / | / | / | / | /
COc1ccc(N2CCN(C(=O)COC(=O)CNC(=O)c3ccccc3)CC2)cc1 | . | . | . | / | / | / | / | / | / | / | / | /
